Bioassay records deposited in PubChem BioAssay by National Center for Advancing Translational Sciences (NCATS).
IP6K1 inhibitor: Primary qHTS assay for small molecule inhibitors of Inositol hexaphosphate kinase 1 (IP6K1); AID 1645851, 2021; IP6K1 kinase, ADP-Glo luminescence, 2 h; active compounds read low; 140,000 compounds, 0.81% hits; activity change, % (series mostly up to about 58 µM); Inositol hexakisphosphate kinase 1 (Homo sapiens), Q92551; in the data active = activity change below about -25%
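ADP-Glo luminescence measures ADP made by human IP6K1 during a 2 h RT reaction with ATP/IP6 (mix at 1.3 mM/130 uM); top library doses 57.5 and 19.1 uM final.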
SNCA viab count: GF-AFC viability counterscreen for inhibitors of alpha-synuclein gene (SNCA) expression | HEK-293-SNCA-luc viability, GF-AFC fluorescence, 24 h | Potency, µM (top dose mostly 57.1 µM), usual class: cytotoxic | 150,000 compounds, 0.12% hits | AID 1671193, 2021; note: nearly all actives have a fitted effect of over 30% in size
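HEK-293-SNCA-luc cells (1500/well) plated 24 h, then exposed 24 h to a dilution series; GF-AFC added 30 min at 37C, fluorescence 405/540 nm; normalised to medium-only and DMSO wells, Hill fit.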
KDM5B inh: Primary screen for KDM5B Histone Demethylases FDH-coupled qHTS. Potency, µM (doses to about 57.7 µM), usual class: inhibitors. Lysine-specific demethylase 5B (Homo sapiens), Q9UGL1. AID 1347165, 2019. KDM5B demethylase, FDH-coupled NADH fluorescence (FDH is formaldehyde dehydrogenase). 220,000 compounds, 2.6% hits; note: nearly all actives have a fitted effect of over 70% in size
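Inhibition is measured as reduced NADH fluorescence generation from FDH coupling to formaldehyde release. Truncated KDM5BΔAP at 200 nM final acts on H3K4me3 peptide (12.5 µM in substrate mix) in pH 7.5 HEPES buffer with Tween-20, 30 min, room temperature.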
SNCA expr inh: Primary qHTS assay for inhibitors of alpha-synuclein gene (SNCA) expression; HEK-293 SNCA-luciferase knock-in, luminescence, 24 h; Potency, µM (series often up to 57.2 µM), usual class: inhibitors; 140,000 compounds, 0.17% hits; note: nearly all actives have a fitted effect of over 45% in size
A number is an active result; 0 = inactive; ? = inconclusive; - = no result shown; ! = a repeat was not active. This is a sample that favours compounds with a hit; in the whole collection about 2.8% have one here. Unless noted, calls come from the whole dose curve; as a rule, active = well fitted curve in the direction sought with a large enough effect; inconclusive = small, poorly fitted or top-dose-only effect, or another doubt; inactive = no such curve, though single readings can be large; an effect the other way counts as inactive or inconclusive.

SMILES | IP6K1 inhibitor | SNCA viab count | KDM5B inh | SNCA expr inh
O=C(c1cc2ccccc2[nH]1)N1CCC2(CC1)CN(c1ncccn1)CC2CO (centres undefined) | 0 | 0 | ? | 0
O=C(Nc1ccc(Cl)cc1)c1nc2c(o1)CCN(Cc1cccc(F)c1F)CC2 | 0 | 0 | 35.5µM | 0
Cc1ccc2nc([C@H]3CCN(C4CCC4)C3)[nH]c2c1 | 0 | 0 | 28µM | ?
Cc1ccc(-c2cc(C(=O)N3CCC(Cc4nncn4C(C)C)CC3)c3ccccc3n2)cc1C | 0 | 0 | 28µM | ?
CCN1CCC2(CCC1=O)CN(Cc1noc(CC(C)C)n1)CCN2C (centres undefined) | 0 | 0 | 0 | 0
Cc1ccc(NC(=O)CN(C)S(=O)(=O)c2cccc3cc(C)cnc23)cc1 | - | - | 0 | -
CCn1ccc(C(=O)N2CCCn3cc(-c4cccc(C#N)c4)nc32)n1 | 0 | 0 | ? | 0
O=C(NCCCc1ccccc1)C1CCN(C(=O)c2ccc(-c3cccs3)cc2)CC1 | 0 | - | - | -
O=C(CCc1nc2ccc(Cl)cc2[nH]1)N1CCc2nc3cc(-c4ccccc4)[nH]n3c(=O)c2C1 | 0 | 0 | 22.4µM | ?
Cc1noc(C)c1-c1cc2cc(CN(C)C)oc2c(Nc2cccc([S+](C)(=O)[O-])c2)n1 | 0 | 0 | 31.6µM | 0
Cc1cccc(OCCNC(=O)Cn2nc(C)c3ccccc3c2=O)c1 | - | - | 0 | -
COCc1nnc2n1CCC(NC(=O)Cc1c[nH]c3ccccc13)CC2 (centres undefined) | 0 | 0 | 0 | 0
CC(C)(C)c1nc(C(=O)N2CCCC2)n2ccncc12 | 0 | 0 | 100µM | 0
CCn1c(CO)nnc1C1CC(NC(=O)c2scc3c2CCCC3)C1 (centres undefined) | 0 | 0 | 0 | 0
CC(C)(C)c1nc(C(=O)N2CCN(c3ncccn3)CC2)n2ccccc12 | 0 | 0 | 79µM | 0
NC(=O)NCC(=O)N1CCc2onc(-c3cccc4ccccc34)c2C1 | 0 | 0 | ? | 0
Cn1c(OCc2cccnc2)nc2c1c(=O)n(Cc1cccc(Cl)c1)c(=O)n2C | - | - | 0 | -
CC(Sc1nnc(-c2c[nH]c3ccccc23)o1)C(=O)N1CCNC1=O (centres undefined) | - | - | 0 | -
COCCC(=O)N1CCCn2cc(-c3cccc(C#N)c3)nc21 | 0 | 0 | 22µM | 0
N#Cc1cccc(-c2cn3c(n2)N(C(=O)c2cccs2)CCC3)c1 | 0 | 0 | 28µM | 0
Cc1noc([C@@H]2CN(Cc3ccccc3C)C[C@H]2CO)n1 | 0 | 0 | 0 | 0
O=C(NCCc1ccc(F)cc1)C1CC=CCC1 (centres undefined) | - | - | 0 | -
CN1CCCC2(C1)CN(C)c1ccc(C(=O)NCc3cccs3)cc12 (centres undefined) | 0 | 0 | 35.5µM | 0
Cc1nn(-c2ccccc2)c2c1C(C1CC1)N(C1CN(C(=O)Cc3cccc(Cl)c3)C1)C2=O (centres undefined) | 0 | - | - | -
CCOC(=O)c1c(C)n(-c2ccccc2)c2ccc(OC(=O)c3ccccc3NC(=O)C(C)(C)C)cc12 | 0 | ? | ? | 12.6µM
SMILES | IP6K1 inhibitor | SNCA viab count | KDM5B inh | SNCA expr inh
O=C(CCc1nc2ccc(Cl)cc2[nH]1)N1CCc2c(nc3cc(-c4ccccc4)[nH]n3c2=O)C1 | 0 | 0 | 31.6µM | 0
C/C=C/Cn1c(SCCCCCC)nc2c1c(=O)[nH]c(=O)n2C | - | - | 0 | -
COc1ccc(C(=O)N[C@@H]2CN(c3ncccn3)C[C@H]2CN(C)C)cn1 | 0 | 0 | ? | 0
O=C(c1cc(F)cc(Cl)c1)N1CCc2nc(-c3cccc(F)c3)[nH]c2C1 | 0 | ? | 0 | 0
COC(=O)c1cccc(CN2C(=O)SC(Nc3ccc(Cl)cc3)C2=O)c1 (centres undefined) | 0 | 0 | ? | 0
CC(=O)c1ccc(NC(=O)Cn2c(C)cc(=O)n3nc(-c4cccs4)nc23)cc1 | - | - | 0 | -
O=C(c1cccc2nccnc12)N1CCOC(C(F)(F)F)C1 (centres undefined) | 0 | 0 | 0 | 0
COc1ccc(CN(Cc2ccco2)c2cnc(S(C)(=O)=O)nc2C(=O)Nc2ccc(C)c(C)c2)cc1 | 0 | 0 | 0 | 0
Cc1ccc(-c2ccc3nnc(CNC(=O)c4cccc5[nH]ccc45)n3n2)cc1C | 0 | ? | 35µM | 0
CN1CCN(c2cc(=O)c3ccnc(-c4ccc(CO)cc4)c3o2)CC1 | 0 | 0 | 35µM | 0
O=C(Cc1ccccc1F)N1CCCN(c2cc(-c3ccc(Cl)cc3)[nH]n2)CC1 | 0 | ? | 10µM | 0
CCn1c(CO)nnc1C1CC(NC(=O)c2cnn3cc(C)cnc23)C1 (centres undefined) | 0 | 0 | 28µM! | 0
Cc1ccc(C(CNC(=O)c2cc(=O)c3ccc(C)c(C)c3o2)N2CCCC2)o1 (centres undefined) | - | - | 0 | -
Cc1ccc(NC(=O)c2cc3n(n2)CC(c2ccc4c(c2)OCO4)OC3)cc1Cl (centres undefined) | 0 | 0 | 28µM | 0
O=c1[nH]c2sc3c(c2c2nc(-c4ccncc4)nn12)CCCC3 | - | - | 0 | -
Cc1ccc(CN2CCc3c(cc(C(=O)N4CCCN(C)CC4)n3C)C2)cc1 | 0 | 0 | 0 | 0
CN(C)CCOCC1(C)COc2ccc(C(=O)Nc3cccc(N(C)C)c3)cc2N1 (centres undefined) | 0 | 0 | ? | 0
Nc1cc(N2CC[C@@H](N3CCN(CCc4ccccc4)CC3)[C@H](O)C2)nc(N)n1 | 0 | 0 | 4.47µM | 0
CC(=O)C1=CCC2C3CC=C4CC(O)CCC4(C)C3CCC12C (centres undefined) | - | - | 0 | -
CCOc1ccccc1-c1noc(-c2nnn3c2COC(c2cccc(OC)c2)C3)n1 (centres undefined) | 0 | 0 | 0 | 0
CCOC(=O)C1(Cc2ccc(Cl)cc2)CCN(C(=O)c2cc(C)oc2C)CC1 | 0 | ? | 32µM | 0
Cc1ccc(-c2ccc3nnc(CNC(=O)COc4ccc(F)cc4)n3n2)cc1C | 0 | 0 | ? | 0
COc1ccc(NC(=O)CSc2nnc3scc(-c4ccc(Cl)cc4)n23)cc1 | 0 | ? | 0 | 0
c1cncc(CN2CCC(C3CCN(Cc4ccc[nH]4)C3)CC2)c1 (centres undefined) | 0 | 0 | 14.1µM | 0
Clc1ccc(Nc2cnc3ccc(-c4ccccc4)nn23)nc1 | 0 | 0 | 0 | 0
SMILES | IP6K1 inhibitor | SNCA viab count | KDM5B inh | SNCA expr inh
C[S+](=O)([O-])N1CCC(Cn2ccc3c(N4CCOCC4)nc(-c4ccccc4F)cc32)CC1 | 0 | 0 | ? | 0
Cc1ccccc1CC(=O)NCc1nnc2ccc(-c3ccccc3)nn12 | 0 | 0 | 31.6µM | 0
Cc1cccc(CN2CCN(Cc3nc(-c4cccs4)oc3C)CC2CCO)n1 (centres undefined) | 0 | 0 | 25µM | 0
Cc1ccc2oc([C@H]3CCN(Cc4c[nH]c5ccccc45)C3)nc2c1 | 0 | ? | 12.6µM | 0
CC(C)NC(=O)c1cc(-c2cccc(C(F)(F)F)c2)c2cccn2n1 | 0 | 0 | - | 0
Cc1nc2scc(CC(=O)N3CCCC3)n2c(=O)c1-c1cc(C)n(-c2ccc(C(C)C)cc2)n1 | 0 | 0 | 25µM | 0
O=C(Nc1ccc(Oc2ccccc2)cc1)O[C@@H]1CO[C@H]2[C@@H]1OC[C@@H]2NS(=O)(=O)c1ccc2ccccc2c1 | 0 | 0 | 22µM | 0
CC1=C[C@@H](CNC(=O)NC2CCCCC2)[C@H](C(C)C)C[C@H]1Cc1nc2c(C)cccc2[nH]1 | 0 | 0 | 0 | 0
CN(C)c1cccc(C(=O)NC2CCN(c3cc(-c4ccc(F)cc4)[nH]n3)CC2)c1 | 0 | 0 | 0 | 0
